D3 ag: agonists of human D3 dopamine receptor; P35462; D3R DiscoveRx beta-arrestin cells, luminescence, 90 min; max activation, %; 0.58% of 410,000 active; in the data active = max activation above about 30%
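Agonist mode: compounds and dopamine controls were applied to plated cells for 90 min at 37 degrees C after an overnight attachment at 1500 cells/well. Luminescent read-out followed 30 - 60 minutes at room temperature with DiscoveRx detection reagent.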
GLP1R ag: GLP-1 receptor (human) agonism. 0.007% of 380,000 active. P43220. Potency, µM (top dose mostly 45.6 µM), hits mostly activators. HEK293 GLP-1R CRE-luciferase, luminescence, 4-6 h; cells express a hypersensitive GLP-1R form
Target sequence (P43220 whole entry, looked up): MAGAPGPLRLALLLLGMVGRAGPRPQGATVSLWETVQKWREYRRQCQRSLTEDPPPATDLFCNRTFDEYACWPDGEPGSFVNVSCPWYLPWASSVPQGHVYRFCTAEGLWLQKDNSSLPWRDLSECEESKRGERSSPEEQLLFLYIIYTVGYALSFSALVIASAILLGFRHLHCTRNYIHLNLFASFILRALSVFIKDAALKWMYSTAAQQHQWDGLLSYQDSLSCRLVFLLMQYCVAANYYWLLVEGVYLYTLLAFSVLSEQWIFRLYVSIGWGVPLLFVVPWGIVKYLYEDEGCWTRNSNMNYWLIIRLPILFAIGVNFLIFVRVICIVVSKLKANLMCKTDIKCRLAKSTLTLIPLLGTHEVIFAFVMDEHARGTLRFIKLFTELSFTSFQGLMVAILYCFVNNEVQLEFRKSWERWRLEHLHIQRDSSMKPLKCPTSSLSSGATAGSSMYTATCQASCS
GLP1R inv ag: GLP-1 receptor (human) inverse agonism | P43220 | HEK293 GLP-1R CRE-luciferase, luminescence, 24 h; GLP-1R form is constitutively active | Potency, µM (top dose mostly 38.3 µM), most hits filed as inhibitors | 1.6% of 410,000 active; also: nearly all actives have a fitted effect of over 55% in size
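Cells are plated, allowed 12 hours at 37 deg C, then treated with compounds for 24 hr before luciferase detection reagent is added and luminescence is read after 12 min at room temperature. The HEK293 line carries constitutively active GLP-1R with a cAMP-responsive reporter.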
DRD3 antagonist: antagonists of human D3 dopamine receptor; D3R cells, DiscoveRx beta-arrestin luminescence, antagonist mode; hits give low values; 2.5% of 360,000 active; P35462; max response, negative = inhibition, %; in the data active = max response below about -50%; inconclusive = no clear call, values can overlap the other calls
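Cells expressing the human receptor were seeded at 1500 cells/well, incubated overnight at 37 degrees C in 5% CO2, then exposed to library compounds with dopamine controls for 90 minutes at 37 degrees C before luminescent detection.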
Numbers stand for hits; 0 = inactive; ? = inconclusive; - = no result given; [ ] = another dose, or the depositor's remark. This is a sample that favours compounds with a hit; in the whole collection about 4.3% have one here. Unless noted, calls follow the shape of the dose curve; as a rule, active = well fitted curve in the direction sought with a large enough effect; inconclusive = small, poorly fitted or top-dose-only effect, or another doubt; inactive = no such curve, though single readings can be large; an effect the other way counts as inactive or inconclusive.

SMILES	D3 ag	GLP1R ag	GLP1R inv ag	DRD3 antagonist
OC(COc1ccc(Cl)cc1)CN1CCN(c2cccc(Cl)c2)CC1 (stereo not given)	0	0	?	?
CC(=O)Nc1ccc(OCC(=O)NCc2ccc3c(c2)OCO3)cc1	0	0	0[0.307 µM]	0
CN1CCN(CCCC(=O)c2ccc(C3CCCC3)cc2)CC1	0	0	?	-55
CCc1nc(SCC(=O)N2CCN(c3ccccc3)CC2)c2oc3ccccc3c2n1	48	0	0	0
O/N=C/c1ccc(-c2cc(Cl)ccc2Cl)o1	0	0	0	0
CCc1ccc(NC(=O)CC2C(=O)N(c3ccc(Cl)cc3)C(=O)N2Cc2cccs2)cc1 (stereo not given)	43.4	-	?	-
Cc1cc(NC(=O)CCCSc2nc(-c3ccco3)cc(C(F)(F)F)n2)n(-c2ccccc2)n1	0	0	8.91µM	0
O=C(NCC(c1ccco1)N1CCc2ccccc2C1)c1ccc(F)cc1 (stereo not given)	0	0	?	0
Clc1ccc(N2CCN(Cc3c[nH]c4ncccc34)CC2)cc1	-	0	0	-78
Cc1ccccc1Cn1c(C)c(CNCc2ccccc2)c(C(=O)O)c1C	0	-	0	-
COc1ccc(C(C)(NC(C)=O)c2nc(-c3ccccc3OC)cs2)cc1 (stereo not given)	0	0	0	-88
Fc1ccc(COc2cccc(CNCc3ccncc3)c2)cc1	34	0	?	0
COc1cc(-c2nc(-c3ccccc3)c(-c3ccc(Br)cc3)[nH]2)cc(OC)c1O	0	-	11µM	-
Cc1[nH]ccc2cc3nc4ccccc4c3cc12	0	0	10µM	0
COC(=O)CCC(=O)Nc1ccc(S(=O)(=O)Nc2nc(C)cc(C)n2)cc1	0	0	0	0
Cc1ccc(S(=O)(=O)N2CCN(CCOc3cccc(C)c3)CC2)cc1	0	0	?	-55
COc1cc(SC)ccc1C(=O)OC(C)C(=O)NC1CCCC1 (stereo not given)	0	0	0	0
CCN(Cc1ccc(Br)s1)C(=O)CSc1nnc(C2CC2)n1C1CC1	0	0	0	0
CCOC(=O)CNC(c1ccccc1)c1cc(Br)ccc1NC(=O)c1cccc(Cl)c1 (stereo not given)	0	-	8.91µM	-
C/C(=N\NC(=S)Nc1cccc(C)c1)c1cc2ccccc2o1	0	0	0[7.66 µM]	0
CCOc1ccccc1CNC(=O)C1CCN(S(=O)(=O)c2c(C)noc2/C=C/c2ccc(C)cc2)CC1	0	-	0	-
COc1ccc(NC(=O)Cn2nnc(-c3nc(-c4ccncc4)no3)c2N)cc1OC	0	-	0	-
Cc1ccc([N+](=O)[O-])cc1NC(=O)CCCOc1ccccc1	0	0	0	-64.4
O=C(N/N=C/c1c(O)ccc2ccccc12)Nc1ccccc1	0	0	?	-57.2
CCOC(=O)c1c(C)nc2ccc(Cl)cc2c1-c1ccccc1	0	?	10µM	0
SMILES	D3 ag	GLP1R ag	GLP1R inv ag	DRD3 antagonist
Cc1ccc(N2CC(NC(=O)c3ccc4c(c3)OCO4)CC2=O)cc1 (stereo not given)	0	-	0	-
Cc1ccc(C)c(N2CCN(C(=O)C3CCN(S(=O)(=O)c4ccc5[nH]c(=O)oc5c4)CC3)CC2)c1	0	-	0	-
COc1ccc2c(Sc3ccccc3)c(C(=O)N3CCC(C)CC3)[nH]c2c1	0	-	?	-
Cc1nn(CC(=O)N2CCC(C)CC2)c(=O)c2cc3sccc3n12	0	-	0	-
O=C(/C=C/c1ccccc1)NC(=S)Nc1ccc(CN2CCOCC2)cc1	0	0	?	-57
Cc1ccc(C(c2sc3nc(-c4ccco4)nn3c2O)N2CCN(c3ccc(F)cc3)CC2)cc1 (stereo not given)	0	-	0	-
CCOc1ccc(CCNC(=O)Cn2nc(CC)n3c(cc4ccccc43)c2=O)cc1	0	-	0	-
CCn1c(=NC(=O)c2ccc(N3C(=O)CCC3=O)cc2)sc2c(OC)ccc(OC)c21	0	0	0	-76
COC(=O)c1c(C)oc2c1cc(NS(=O)(=O)c1c(C)cc(C)cc1C)c1ccccc12	0	-	0	-
CCC1CCCCN1C/C=C/c1ccccc1[N+](=O)[O-] (stereo not given)	0	0	0	-55
O=C(CSc1nnnn1C1CCCCC1)Nc1cccc(NC(=O)c2ccco2)c1	0	0	7.1µM	0
CC1=CC(C)(C)N2C(=O)C3(N=C(N)NC(Nc4ccccc4)=N3)c3cc(C)cc1c32 (stereo not given)	0	0	3.5µM	0
Cc1cccc(C)c1NC(=O)NC1(C(=O)NCc2ccncc2)CCCCC1	0	0	0	0
Cc1nc(C(=O)NCC(=O)c2ccccc2)c(C(F)(F)F)o1	0	0	0	-59
Cc1ccccc1Cn1ccn(-c2ccc(F)c(F)c2)c(=O)c1=O	69	-	0	-
C=C1C(=O)O[C@@H]2C[C@@H](C)[C@@H]3C=CC(=O)[C@@]3(C)[C@@H](OC(C)=O)[C@H]12	0	0	4.5µM	-84
Cc1ccccc1NC(=S)N(CCc1c(C)[nH]c2ccc(F)cc12)Cc1cccnc1	0	0	?	0
Cc1ccc2c(=O)c(C(=O)c3cccc(Cl)c3)cn(CC(=O)NC3CCCCC3)c2n1	0	-	0	-
CO[C@H]1C[C@H](O[C@H]2[C@H](C)[C@@H](O[C@@H]3O[C@H](C)C[C@H](N(C)C)[C@H]3O)[C@@H](C)C[C@]3(CO3)C(=O)[C@H](C)[C@@H](O)[C@@H](C)[C@@H](C)OC(=O)[C@@H]2C)O[C@@H](C)[C@@H]1O	0	-	-	-
OC(COCC1COc2ccccc2O1)CN1CCN(c2ccccc2F)CC1 (stereo not given)	0	0	?	?
CC1(C(=O)Nc2cccc(C(F)(F)F)c2)Cc2c(-c3ccccc3)ccnc2O1 (stereo not given)	0	0	?	0
CCOCc1ccccc1Nc1ncnc2onc(-c3ccc(Cl)cc3)c12	0	0	0	-
CC/C=C\C/C=C\C/C=C\C/C=C\C/C=C\CCCC(=O)O	0	0	-	-
COc1ccc([N+](=O)[O-])cc1NCc1cccc([N+](=O)[O-])c1	0	0	?	-53
O=C(CC1N=C2c3ccccc3N=C(SCc3ccccc3Cl)N2C1=O)NCc1cccs1 (stereo not given)	0	-	0	-
Cc1ccc(OCc2cc(C(=O)N3CCCCCCC3)no2)cc1C	0	0	?	0
CCCN1CCN(C(=O)Cn2nc(C)n3c(cc4c(OC)cccc43)c2=O)CC1	45	0	0	0
O=S(=O)(Nc1ccccc1)c1ccc(Oc2ncc(C(F)(F)F)cc2Cl)cc1	0	0	?	-63
S=C(NCc1cccs1)Nc1cccc(Cl)c1	0	0	0	0

Assay outcomes: PubChem, National Center for Advancing Translational Sciences (NCATS)
